Among all 480,000 compounds or so, about 740 (0.15%) were called active. Rule as the data show it: active = activity change below about -30%; inconclusive = mostly about -25% to -30%; inactive = weaker than that. Only a selection was taken, and actives are over-represented in it overall.
Each molecule was assayed against L-lactate dehydrogenase A chain (Homo sapiens) (UniProt P00338) (assay: qHTS assay for inhibitors of human lactate dehydrogenase). Conditions: purified LDHA, NADH/diaphorase-resazurin fluorescence; hits give low values.
Source text: LDH is a key glycolytic enzyme that catalyzes the final step in the glycolytic pathway, reducing pyruvate to lactate and regenerating NAD+ equivalents necessary for continued glycolysis. LDHA has been linked to the carcinogenesis and malignancy in numerous forms of cancers and many other diseases. Consequently, both pharma and academia have invested in significant research efforts to identify small molecule therapeutics. Such attempts have been stalled or abandoned due to limited success in discovering potent and drug-like inhibitors that can be utilized to validate LDHA in vivo as a drug target, a necessary step toward advancing such a molecule towards the clinic Towards this goal we designed and performed a quantitative high-throughput screening (qHTS) campaign to discover novel compounds that are potent inhibitors of LDHA enzyme activity and cancer cell line growth.
The assay was optimized to 1536-well plates. Briefly, 3 µL of human lactate dehydrogenase 5 (#A38558H, Meridian Life Science, Inc., Memphis, TN) in LDH assay buffer (200 mM Tris HCl pH 7.4, 100 microM EDTA and 0.01% Tween-20) was added to a black solid bottom 1536-well assay plate (Greiner Bio-One) using a BioRAPTR FRD dispenser (Beckman Coulter, Brea, CA). A 1536-well pintool dispenser outfitted with 20 nL pins (Wako Automation, San Diego, CA) was used to transfer 23 nL of DMSO-solubilized compound (both library and vehicle controls) to each 1536-well assay plate. Following compound transfer, 1 µL of substrate solution containing NADH and sodium pyruvate (Sigma-Aldrich, St. Louis, MO) in LDH assay buffer was dispensed via BioRAPTR FRD to initiate the reaction. Final concentrations in the 4 microL reaction volume were 2 nM LDHA enzyme, 0.06 mM NADH and 0.2 mM sodium pyruvate. Following a 5 minute incubation period at room temperature, 1 µL of detection reagent (C. kluyveri diaphorase (Sigma-Aldrich) and resazurin sodium salt (Sigma-Aldrich) in LDH assay buffer) was added to a total volume of 5 µL. Final concentrations of detection reagents were 0.133 mg/mL diaphorase and 37 µM resazurin. Plates were immediately transferred to a ViewLux microplate imager (PerkinElmer, Waltham, MA), and any resulting resorufin fluorescence was measured (ex540, em590 nm) at 0 and 20 minutes. Fluorescence was normalized using enzyme-free and DMSO-treated control wells on each plate.
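Also: values are at about 110 or 230 µM; plate controls were DMSO wells for no effect and wells without enzyme for full effect.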

SMILES	activity change
Cc1ccc(C)c(-n2c3c(cc(C#N)c2=O)C(=O)CC(c2ccccc2)C3)c1 (stereo not given)	-0.429% (inactive)
Cc1ccc(-c2ccccc2N)cc1	-2.5% (inactive)
O=C(/C=C/c1cccc(Br)c1)c1ccc(O)c(CCCl)c1	0.183% (inactive)
O=[N+]([O-])c1cc(S(=O)(=O)Nc2cccc(Cl)c2)ccc1N=Nc1c(O)[nH]c2ccccc12	-42.1% (active)
COc1ccc(OC)c(C2C(C#N)=C(N)Oc3cc(O)ccc32)c1 (stereo not given)	6.17% (inactive)
COc1ccccc1OCCCCCCN1CCN(C)CC1	-2.1% (inactive)
COc1ccc(OCCOC(=O)c2nn(C)c(=O)c3ccccc23)cc1	0.361% (inactive)
CC(C)(C)C(=O)N1CCC(C(=O)N2CCC(c3nc4ccccc4o3)CC2)CC1	0.769% (inactive)
O=C(CCn1ccccc1=O)Nc1ccc(Cl)cc1Cl	11.9% (inactive)
CN(C(=O)c1cnc(N2CCOCC2)c2ccccc12)C1CCCCC1	3.81% (inactive)
Cc1ccc(/C=C(/C#N)C(=O)c2ccsc2)cc1C	4.55% (inactive)
Cc1cccc(N2CCN(Cc3ncc(-c4ccc(Cl)cc4)o3)CC2)c1	6.83% (inactive)
Cc1cc(Nc2ccccc2)n2nc(Cc3ccc(Cl)cc3)nc2n1	-32.3% (active)
CC(=O)c1ccccc1NC(=O)c1ccccc1Cc1ccccc1	-24.1% (inactive)
COC(=O)c1cc(NCC(=O)N2CCNC2=O)ccc1Cl	-2.4% (inactive)
CC(C)CC(NC(=O)C(c1ccccc1)c1ccccc1)c1ccccc1 (stereo not given)	-5.71% (inactive)
Cc1nc2cc(NC(C)C(=O)Nc3ccccc3Cl)ccc2o1 (stereo not given)	-7.75% (inactive)
CCOc1ccccc1N(CC)C(=O)Cc1noc2ccccc12	1.93% (inactive)
CCOC(=O)C(NC(=O)c1ccccc1)C(F)(F)F (stereo not given)	-5.84% (inactive)
c1ccc(COc2ccc(CNc3ccccc3)cc2)cc1	-2.65% (inactive)

SMILES	activity change
O=C(NCc1nc(-c2ccc(Cl)cc2)no1)c1cc2ccccc2o1	0.842% (inactive)
CCOC(=O)c1c(C)[nH]c(C(=O)COc2cc(Cl)ccc2Cl)c1C	-3.64% (inactive)
COc1ccc(CNS(=O)(=O)c2ccc(-c3ccc(=O)[nH]n3)s2)cc1	-1.99% (inactive)
C/C(=N\NC(=O)c1ccc(C(C)(C)C)cc1)C(C)C	11.2% (inactive)
O=c1[nH]c(=O)n(Cc2ccco2)c2c1C(C(F)(F)F)(C(F)(F)F)N=C(c1ccco1)N2	-12.6% (inactive)
CC(OC(=O)c1cccc(-n2cnnn2)c1)C(=O)Nc1ccc(N2CCOCC2)cc1 (stereo not given)	6.53% (inactive)
O=C(c1n[nH]c(=O)c2ccccc12)N1CCN(S(=O)(=O)c2ccccc2F)CC1	12.5% (inactive)
Cc1ccc(NC(=O)CN(C)C(=O)c2nc(-c3ccccc3)oc2C)cc1	-4.78% (inactive)
CC(=O)NC(Cc1c[nH]c2ccccc12)C(=O)N1CCC1 (stereo not given)	-6.31% (inactive)
Cc1ccsc1/C=N/n1c(=S)[nH]nc(C)c1=O	-32.7% (active)
c1ccc(Oc2ccc(CNc3ncccn3)cn2)cc1	-10.1% (inactive)
Cc1ccc(OCC(=O)OCc2cc(=O)n3nc(C4CC4)sc3n2)cc1	-4.61% (inactive)
CCNC(=O)CN1CCN(C(C(=O)O)c2c[nH]c3ccc(OCc4ccccc4)cc23)CC1 (stereo not given)	-6.48% (inactive)
Cc1oc(-c2ccccc2)nc1CC(=O)N(C)CC(=O)Nc1cccc2ccccc12	-30.2% (active)
Cc1cc(OC(=O)c2c(Cl)cccc2Cl)nc(C)n1	-6.35% (inactive)
Cc1[nH]n(-c2nc(-c3ccccc3)cs2)c(=O)c1CC(=O)Nc1cccc(Cl)c1	-4.25% (inactive)
CCN(CC(=O)NCc1cccs1)C(=O)c1cccc(S(=O)(=O)N(C)c2ccc(C)cc2)c1	2.57% (inactive)
CSc1ccc(Cl)c(C(=O)OCC(=O)N2CCNC2=O)c1	-5.09% (inactive)
O=[N+]([O-])c1cc(S(=O)(=O)Nc2ccccc2NS(=O)(=O)c2cccs2)ccc1Cl	13.9% (inactive)
c1ccc(Oc2ncnc3scc(-c4ccc(-c5ccccc5)cc4)c23)cc1	2.38% (inactive)

SMILES	activity change
CCCCCn1c(SCc2ccc(C)cc2)nc2c1c(=O)[nH]c(=O)n2C	-21.4% (inactive)
CCCNC(=O)C(C)NC(=O)COc1ccccc1NC(C)=O (stereo not given)	-1.76% (inactive)
CCOc1ccccc1NC(=O)Cn1c2ncccc2c(=O)n1-c1ccc(C)c(C)c1	-10% (inactive)
Oc1c(Cl)cc(Cl)c(Cl)c1Cc1c(O)c(Cl)cc(Cl)c1Cl	-106% (active)
Cc1n[nH]c(=O)nc1N/N=C/c1cccs1	10.4% (inactive)
COc1cccc(/C=N/NC(=O)c2[nH]nc3c2CCc2ccccc2-3)c1O	-78.6% (active)
CCN(CC)CCNC(=O)c1ccc2nc(C)c(C)nc2c1	1.31% (inactive)
Cc1cc(Nc2cccc(Cl)c2)n2nc(Cc3ccccc3)nc2n1	-15% (inactive)
CC/C(=C(/c1ccccc1)c1ccc(OCC[N+](C)(C)C)cc1)c1ccccc1	-30.9% (active)
CCc1nn2c(=O)cc(CN(CC)Cc3ccc(OC)cc3)nc2s1	0.31% (inactive)
N=C(N)CCl	0.754% (inactive)
O=C(Nc1ccc2c(c1)OCCCO2)c1ccccc1OCc1ccc(F)cc1	7.94% (inactive)
Fc1cccc(Cl)c1CNc1ccc(Cl)cc1	11.8% (inactive)
O=C(NCc1ccco1)NNc1nc2c(-c3ccccc3)nnn2c2ccccc12	0.688% (inactive)
CC(C)(C)n1nc(N)c2cc([N+](=O)[O-])ccc21	-0.323% (inactive)
COc1cccc(-c2c(NC(=O)c3ccc(Cl)cc3)oc3ccccc3c2=O)c1	-5.8% (inactive)
Cc1nc(-c2ccc(F)cc2)c(CC(=O)Nc2cc(S(=O)(=O)N3CCCCC3)ccc2C)s1	-0.452% (inactive)
CN1CCN(CCCCOc2ccccc2-c2ccccc2)CC1	-36.2% (active)
FC(F)(F)c1ccc(Cl)c(N/N=C/c2c(Cl)cccc2Cl)c1	-0.292% (inactive)
O=C(CCc1nc(-c2ccccc2)no1)N1CCc2sccc2C1c1cccs1 (stereo not given)	9.21% (inactive)

— PubChem BioAssay AID1347041 (National Center for Advancing Translational Sciences (NCATS), 2019)
